BRCA1 expr up = qHTS Assay to Identify Small Molecule Activators of BRCA1 Expression. 380,000 compounds, 1.1% hits. Potency, µM (doses to about 46.1 µM), for the others: at the top dose activation, most hits filed as activators. AID 624202, 2012. MCF7-BRCA1-FFLuc reporter, luminescence, 48 h; response scale: scaled: vehicle 0%, 10 µM genistein 100%; note: nearly all actives have a fitted effect of over 80% in size
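MCF7 cells carrying a BRCA1-firefly luciferase reporter (2000 cells/well, phenol-red free MEM) were attached for 2 h at 37 °C, then given compounds for 48 h. Luminescence was read 15 min after luciferase reagent; activity normalized to genistein (10 microM) and DMSO.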
RGS4 inhibitor = Inhibitors of Regulator of G Protein Signaling (RGS) 4: qHTS | 390,000 compounds, 0.039% hits | AID 504845, 2011 | Potency, µM (top dose mostly 114 µM), for inactives: at the highest dose activity change, negative = inhibition, hits mostly inhibitors | Regulator of G-protein signaling 4 (Homo sapiens), P49798 | Transcreener GDP fluorescence polarization, RGS4-accelerated GTP hydrolysis; note: % is set by controls: 0 for no effect and ±100 for the full control effect; nearly all actives have a fitted effect of over 75% in size
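MLSMR compounds (23 nl, pin-transferred) preincubated 10 min at room temperature with a 500nM (2x) first reagent, then RGS4 at 900nM (2x) plus Transcreener GDP mix added; fluorescence polarization (620/688 nm) read before and after 90 min at 30 °C.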
EPAC1 ag = qHTS for Agonist of cAMP-regulated guanine nucleotide exchange factor 3 (EPAC1): primary screen. Rap guanine nucleotide exchange factor 3 (Homo sapiens), O95398. EPAC1 agonist qHTS, biochemical assay; response scale: 100% = response to 6.5 mM cAMP. Potency, µM (top dose mostly 154 µM), inactives show at the highest dose activation, hits mostly activators. 360,000 compounds, 0.073% hits; note: nearly all actives have a fitted effect of over 60% in size
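Nucleotide exchange by EPAC1 (100 nM) on Rap1B–BODIPY-GDP (250 nM) in the presence of 50 uM GDP is tracked fluorescently at 480/540 nm over 30 min. Signals are normalized to a 6.5 mM cAMP control.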
EPAC1 antag = qHTS for Antagonist of cAMP-regulated guanine nucleotide exchange factor 3 (EPAC1): primary screen | 360,000 compounds, 0.14% hits | Rap guanine nucleotide exchange factor 3 (Homo sapiens), O95398 | EPAC1 GEF assay, Rap1b-BODIPY-GDP exchange fluorescence | Potency, µM (series often up to 115 µM), for the others: top-dose activity change, negative = inhibition, most hits filed as inhibitors;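 note: plate controls were vehicle for no effect and positive control for full effect; nearly all actives have a fitted effect of over 50% in size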
EPAC2 ag = qHTS for Agonist of cAMP-regulated guanine nucleotide exchange factor 4 (EPAC2): primary screen; Rap guanine nucleotide exchange factor 4 (Homo sapiens), Q8WZA2; EPAC2 activation, biochemical qHTS; response scale: 100% = 6.5 mM cAMP response; Potency, µM (highest dose often 154 µM), inactives show at the highest dose activation, usual class: activators; 360,000 compounds, 0.079% hits; AID 720711, 2013; note: nearly all actives have a fitted effect of over 50% in size
Target sequence (Q8WZA2 whole entry, looked up): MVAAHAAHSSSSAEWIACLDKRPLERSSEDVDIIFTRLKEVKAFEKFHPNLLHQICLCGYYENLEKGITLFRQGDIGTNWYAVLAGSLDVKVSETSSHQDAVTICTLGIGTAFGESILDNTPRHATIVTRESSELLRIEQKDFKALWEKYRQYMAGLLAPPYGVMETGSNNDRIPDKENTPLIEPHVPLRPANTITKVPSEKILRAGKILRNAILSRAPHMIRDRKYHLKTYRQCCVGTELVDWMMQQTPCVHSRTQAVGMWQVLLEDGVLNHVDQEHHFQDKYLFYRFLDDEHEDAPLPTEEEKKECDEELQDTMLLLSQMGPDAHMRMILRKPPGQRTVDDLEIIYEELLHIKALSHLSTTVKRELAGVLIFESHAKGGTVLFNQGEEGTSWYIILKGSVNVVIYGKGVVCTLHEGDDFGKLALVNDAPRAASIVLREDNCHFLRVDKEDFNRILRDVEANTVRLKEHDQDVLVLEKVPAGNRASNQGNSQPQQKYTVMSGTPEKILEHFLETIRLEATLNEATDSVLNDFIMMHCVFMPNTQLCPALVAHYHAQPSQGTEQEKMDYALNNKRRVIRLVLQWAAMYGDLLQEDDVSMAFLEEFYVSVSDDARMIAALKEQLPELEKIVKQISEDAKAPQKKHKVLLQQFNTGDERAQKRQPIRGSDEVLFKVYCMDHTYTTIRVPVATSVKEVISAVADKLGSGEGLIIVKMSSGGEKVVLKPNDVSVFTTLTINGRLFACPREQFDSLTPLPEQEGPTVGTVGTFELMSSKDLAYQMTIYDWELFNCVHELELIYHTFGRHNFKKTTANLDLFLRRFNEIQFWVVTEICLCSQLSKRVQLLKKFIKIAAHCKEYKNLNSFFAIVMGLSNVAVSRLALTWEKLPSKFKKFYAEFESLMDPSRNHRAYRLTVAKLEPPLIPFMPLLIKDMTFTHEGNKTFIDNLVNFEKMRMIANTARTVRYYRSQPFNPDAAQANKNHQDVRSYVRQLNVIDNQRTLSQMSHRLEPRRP
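In this primary screen, activation is scored as increased exchange of BODIPY-GDP from Rap1B by 100 nM EPAC2, with 50 uM GDP as competitor. Signal is normalized to the 6.5 mM cAMP agonist control.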
EPAC2 antag = qHTS for Antagonist of cAMP-regulated guanine nucleotide exchange factor 2 (EPAC2): primary screen | Rap guanine nucleotide exchange factor 4 (Homo sapiens), Q8WZA2 | EPAC2 GEF exchange of Rap1B-BODIPY-GDP, fluorescence | Potency, µM (series often up to 114 µM), for the others: at the highest dose activity, negative = inhibition, most hits filed as inhibitors | 360,000 compounds, 0.18% hits | AID 720708, 2013; note: % is set by controls: 0 for no effect and ±100 for the full control effect; nearly all actives have a fitted effect of over 45% in size
Active calls of the source: *; i = inactive; u = inconclusive; x = no result shown; [ ] = another dose, or the depositor's remark. Hits are enriched below; roughly 1.3% of the tested compounds scored in any of these assays. Calls come from the whole dose curve; as a rule, active = well fitted curve in the direction sought with a large enough effect; inconclusive = small, poorly fitted or top-dose-only effect, or another doubt; inactive = no such curve, though single readings can be large; an effect the other way counts as inactive or inconclusive. Potency is the fitted concentration of half-maximal effect.

SMILES	BRCA1 expr up	RGS4 inhibitor	EPAC1 ag	EPAC1 antag	EPAC2 ag	EPAC2 antag
COc1nc(C)cc(C)c1S(=O)(=O)c1ccccc1C	6%	-5%	0%	-1%	0%	13µM*
CCN(c1cccc(C)c1)S(=O)(=O)c1cn(CC(=O)OC)c2ccc([N+](=O)[O-])cc12	-6%	-9%	-10%	-23%	5%	-29%
COc1ccc(NC(=O)c2cc(S(=O)(=O)N3CCCCC3)ccc2OC)cc1	-9%	-6%	2%	-9%	6%	-12%
Cc1nc(Cl)sc1C(=O)NC(C)c1ccc(Cl)cc1 (configuration not stated)	-16%	2%	i	u	-2%	3%
O=C1c2cc(Br)ccc2N(Cc2ccc(Br)cc2)S(=O)(=O)C1c1cc(Cl)c(Cl)cc1[N+](=O)[O-] (configuration not stated)	-18%	1%	-10%	56µM*	-11%	20µM*
COc1ccccc1/C=C/C=N/NC(=O)c1ccccn1	5µM*	-4%	-5%	0%	3%	-7%
Cn1cnnc1SCC(=O)Nc1ccc2nc(SCc3ccccc3F)sc2c1	4µM*	0%	19%	12%	12%	-1%
O=C(C1CC(c2ccccc2O)=NO1)N1CCCCC1 (configuration not stated)	10µM*	-13%	13%	0%	2%	-4%
CCOC(=O)CSc1ncnc2c1cnn2-c1ccccc1	1%	-19%	4%	15%	8%	11%
Cc1cccc(Nc2ccc(C(=O)N3CCOCC3)cn2)c1	u	-3%	6%	6%	6%	13%
CCOC(=O)C1CCN(Cc2coc3c(Cl)cc(Cl)cc3c2=O)CC1	-1%	9%	7%	16%	8%	-3%
Cc1c(C(=O)Nc2cccc([N+](=O)[O-])c2)cnn1-c1ccccc1	2.5µM*	27%	-3%	-25%	12%	-2%
Cc1c(C(=O)O)cccc1N1C(=O)Nc2ccccc2N1O	-1%	1%	2%	7%	-5%	8%
COC(=O)c1sc(-c2ccc(C(C)(C)C)cc2)cc1NC(=O)c1ccccc1C(=O)O	-10%	-22%	-25%	56µM*	-4%	-9%
Cc1nnc(Sc2cc(NCCCO)c([N+](=O)[O-])c3nonc23)s1	6%	u	3%	40µM*	14%	18%
Cc1[nH]c2ccc(C(=O)OC(C)C(=O)N(C)c3ccccc3)cc2c1C (configuration not stated)	-61%	-24%	28µM*	-11%	-5%	-7%
COC(=O)Cc1ccc(NC(=O)c2ccc(Br)o2)cc1	13µM*	9%	11%	8%	-5%	5%
COc1ccc2c(c1)-c1nc(NC(=O)c3ccc(C)cc3)sc1CC2	x	-37%	x	x	x	x
O=C(O)c1cccc(NC(=S)NC(=O)c2ccc(-c3ccc(Cl)cc3)o2)c1	11µM*	u	4%	u	23%	u
CCOc1ccc(-c2nnn(CCC#N)n2)cc1OC	0%	u	3%	-4%	-1%	-3%
N#C/C(=C/c1ccccc1)C(=O)NCc1ccccc1	-8%	6%	13%	3%	8%	-1%
Cc1csc(NC(=O)CSc2sc3c(O)cc(=O)[nH]c3c2C#N)n1	-24%	-29%	4%	50µM*	0%	-1%
Cc1ccc(O)c(N/C=C/C(=O)c2ccc(F)cc2)c1	6.3µM*	-2%	1%	-1%	-4%	-3%
O=C(/C=C/c1ccco1)NC(=S)Nc1ccc(N2CCOCC2)c(Cl)c1	-61%	-25%	11%	1%	14%	-6%
Cc1cc(-c2ccccc2)nc(N2CCC(C(=O)NC(C)C)CC2)n1	2µM*	2%	9%	-5%	10%	0%
SMILES	BRCA1 expr up	RGS4 inhibitor	EPAC1 ag	EPAC1 antag	EPAC2 ag	EPAC2 antag
CNC(=S)N1CCN(c2nc3ccccc3s2)CC1	7.1µM*	-11%	6%	9%	-3%	0%
Oc1ccc(N=Cc2ccc(OCc3ccccc3)cc2)cc1	-55%	-32%	17%	25µM*	14%	u
COc1cc2ccccc2cc1C(=O)NC(=S)Nc1cccc(C(=O)O)c1	u	-19%	u	45µM*	10%	13%
COc1ccc(Nc2ncnc3c2nc2n3CCCCC2)cc1	10µM*	-1%	x	x	x	x
Cc1cc(C)nc(Nc2ccc(O)cc2)n1	19%	-5%	-8%	-11%	2%	3%
Cc1ccccc1COc1cccn2c(N(C)C(=O)CCC3CCCC3)c(C)nc12	-37%	x	-1%	-12%	22%	-15%
CCCn1nc(NC(=O)c2ccco2)c2cc3cc(C)ccc3nc21	40%	-30%	2%	-17%	-5%	-5%
COc1ccc(-c2cc3cccc(OC)c3oc2=O)cc1	9%	21%	10%	4%	6%	-6%
COc1ccc(OC)c2c1C(=O)c1ccccc1C2=O	4%	1%	89µM*	77%	89µM*	66%
O=C(O[C@@H]1OC2COC(=O)c3cc(O)c(O)c(O)c3-c3c(cc(O)c(O)c3O)C(=O)O[C@@H]([C@H]1O)[C@@H]2O)c1cc(O)c(O)c(O)c1	-17%	u	3%	89µM*	-2%	-14%
Cc1ccccc1NC(=O)C1C2CCCCC21 (configuration not stated)	26%	11%	16%	-6%	14%	0%
CC(=O)[C@]1(O)Cc2c(O)c3c(c(O)c2[C@@H](O[C@H]2C[C@H](N)[C@H](O)[C@H](C)O2)C1)C(=O)c1ccccc1C3=O	-51%	u	100µM*	127%	112µM*	105%
CC(C)(C)c1cc(NC(=O)c2cccnc2)no1	7.1µM*	5%	3%	-6%	9%	0%
Cc1nc(NC(=O)c2oc3ccccc3c2C)sc1C(=O)N(C)C	13µM*	-4%	-10%	-7%	6%	3%
Cc1ccc(OCC(=O)Nc2ccc(Cl)c(-c3nc4ncccc4o3)c2)c(C)c1	x	4%	x	x	x	x
COc1cc2c(cc1OC)C(c1ccccc1)N(C(=O)c1ccccc1)CC2 (configuration not stated)	-40%	7%	0%	-9%	9%	u
